From PubChem BioAssay (EPA / NIEHS)
Records with an inconclusive call do not appear. Active and inactive are the calls of the source. Rule for the calls, unless noted: active = hit-call score of the fitted dose curve at least 0.9, where 1 is the maximum; inactive = score below 0.9.

How the values were obtained:
[1] = biological target: CCAAT/enhancer-binding protein beta (Homo sapiens) (UniProt P17676); assay: ATG_C_EBP_CIS: Attagene CIS-FACTORIAL HepG2 Assay for human CCAAT/Enhancer Binding Protein (C/EBP) beta (AID 2282927); settings: HepG2 Attagene cis-factorial transcription factor reporter; actives raise or lower the signal
Outline: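 Transiently transfected HepG2 (MRTU library, endogenous TF-driven promoters); 24 h dosing; total RNA → oligo(dT) RT → PCR → 6-FAM primer extension → HpaI digest → CE; fit bidirectionally vs DMSO.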

[2] = biological target: Transcription factor E2F1 (Homo sapiens) (UniProt Q01094); assay: ATG_E2F_CIS: Attagene CIS-FACTORIAL HepG2 Assay for human E2F Transcription Factor 1 (AID 2282935); settings: HepG2 Attagene cis-reporter, E2F reporter RNA transcripts; actives raise or lower the signal
Outline: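 Transient MRTU transfection of HepG2; 24 h compound exposure; RNA → oligo(dT) RT → PCR → FAM label → HpaI cut → CE fluorescence. Gain/loss of signal fit against DMSO.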

[3] = ATG_GATA_CIS: Attagene CIS-FACTORIAL HepG2 Assay for human GATA Binding Protein (AID 2282944); settings: HepG2 GATA cis-element reporter, Attagene multiplex mRNA; actives raise or lower the signal
Outline: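 Read-out: fluorescent reporter mRNA fragments resolved by capillary electrophoresis after RT-PCR. Human liver HepG2 cells carried transiently transfected cis-regulated reporter constructs; chemicals incubated 24 h; gain or loss of signal fitted relative to DMSO.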

[4] = biological target: Hypoxia-inducible factor 1-alpha (Homo sapiens) (UniProt Q16665); assay: ATG_HIF1a_CIS: Attagene CIS-FACTORIAL HepG2 Assay for human Hypoxia Inducible Factor 1 (HIF1A) (AID 2282951); settings: HepG2 Attagene cis-factorial HIF1a reporter transcription; actives raise or lower the signal
Outline: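 HepG2 cells transiently transfected with multiple cis-regulated reporter transcription units measure endogenous transcription factor activity. After 24 h exposure, reporter mRNA is quantified by RT-PCR with 6-FAM labelling, HpaI digestion and capillary electrophoresis. Bidirectional fitting against DMSO.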

[5] = biological target: Hepatocyte nuclear factor 6 (Homo sapiens) (UniProt Q9UBC0); assay: ATG_HNF6_CIS: Attagene CIS-FACTORIAL HepG2 Assay for human Hepatocyte Nuclear Factor 6 (HNF6) (AID 2282952); settings: HepG2 Attagene cis-factorial HNF6 reporter transcription; actives raise or lower the signal
Outline: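 Twenty-four-hour chemical treatment of reporter-transfected HepG2 cells precedes RNA isolation, DNase-treated reverse transcription and PCR of reporter sequences. Labelled fragments are sized by capillary electrophoresis and fitted bidirectionally versus DMSO.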

[6] = biological target: Heat shock factor protein 1 (Homo sapiens) (UniProt Q00613); assay: ATG_HSE_CIS: Attagene CIS-FACTORIAL HepG2 Assay for human Heat Shock Transcription Factor 1 (HSE) (AID 2282953); settings: HepG2 HSE cis-reporter, Attagene RNA transcription; actives raise or lower the signal
Outline: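 Read-out: fluorescence of reporter-specific RT-PCR fragments separated by capillary electrophoresis. HepG2 carrying transfected cis-element reporter units; 24 h dosing; activity fitted in both directions relative to DMSO baseline.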

[7] = ATG_Sox_CIS: Attagene CIS-FACTORIAL HepG2 Assay for human SRY-box transcription factor (SOX) (AID 2282960); settings: HepG2 Attagene cis-factorial SOX reporter, mRNA; actives raise or lower the signal
Outline: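 HepG2 cells transiently transfected with multiple cis-regulated reporter units, then dosed for 24 h. Reporter mRNA quantified by RT-PCR, fluorescent labelling, HpaI digestion and capillary electrophoresis; bidirectional fit versus DMSO.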

[8] = biological target: Transcription factor Sp1 (Homo sapiens) (UniProt P08047); assay: ATG_Sp1_CIS: Attagene CIS-FACTORIAL HepG2 Assay for human Specificity Protein 1 (Sp1) (AID 2282961); settings: HepG2 Sp1 cis-reporter transcription, actives raise or lower the signal
Outline: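 HepG2 cells transiently transfected with multiplexed cis-regulated reporter constructs, chemical exposure 24 h. Reporter mRNA quantified by RT-PCR with capillary electrophoresis; bidirectional fit relative to DMSO.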

[9] = biological target: Signal transducer and activator of transcription 3 (Homo sapiens) (UniProt P40763); assay: ATG_STAT3_CIS: Attagene CIS-FACTORIAL HepG2 Assay for human Signal Transducer and Activator of Transcription 3 (STAT3) (AID 2282963); settings: HepG2, Attagene cis-factorial STAT3 reporter transcription; actives raise or lower the signal
Outline: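 Readout: fluorescent reporter mRNA fragments resolved by capillary electrophoresis. Setup: HepG2 transfected with MRTUs reporting endogenous transcription-factor activity, dosed 24 h. Gain or loss of signal fitted bidirectionally against DMSO control.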

[10] = ATG_VDRE_CIS: Attagene CIS-FACTORIAL HepG2 Assay for human Vitamin D Receptor Element (VDRE) (AID 2282968); settings: HepG2 VDRE cis-reporter transcription, actives raise or lower the signal
Outline: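 Transient MRTU transfection of HepG2, 24 h compound exposure. Readout: reporter transcripts via RT-PCR and capillary electrophoresis, fluorescence. Bidirectional fit vs DMSO.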

[11] = ATG_M_06_TRANS: Attagene TRANS-FACTORIAL HepG2 Assay for M06 Transcription Factor (Internal Marker) (AID 2282983; active = hit-call score of the fitted dose curve at least 0.9, where 1 is the maximum); settings: HepG2 Attagene TRANS M06 internal marker reporter
Outline: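 Multi-reporter-transfected HepG2, 24 h treatment; reporter transcripts quantified via RT-PCR, primer-extension labelling and CE. DMSO-normalized gain-of-signal fit.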

[12] = biological target: Transcriptional activator Myb (Homo sapiens) (UniProt P10242); assay: ATG_Myb_CIS: Attagene CIS-FACTORIAL HepG2 Assay for human Myeloblastosis (Myb) Proto-Oncogene Transcription Factor (AID 2282986); settings: HepG2 Attagene CIS-FACTORIAL Myb reporter transcription; actives raise or lower the signal
Outline: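 Transiently transfected HepG2 cells carrying a multiplexed cis-promoter reporter set report endogenous Myb activity after 24 h compound exposure. Reporter mRNA is read by RT-PCR with capillary electrophoresis of fluorescent products, fitted bidirectionally against DMSO.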

[13] = ATG_NFI_CIS: Attagene CIS-FACTORIAL HepG2 Assay for human Nuclear Factor I (NFI) (AID 2282989); settings: HepG2 cis-regulatory reporter, NFI response element transcription; actives raise or lower the signal
Outline: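 Read-out: reporter mRNA via RT-PCR plus capillary electrophoresis with fluorescence detection. Transiently transfected HepG2 (endogenous TF activity on cis promoters), 24 h compound exposure; gain or loss of signal fitted against DMSO.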

[14] = biological target: Myc proto-oncogene protein (Homo sapiens) (UniProt P01106); assay: ATG_Myc_CIS: Attagene CIS-FACTORIAL HepG2 Assay for human Myelocytomatosis (Myc) Proto-Oncogene Transcription Factor (AID 2282990); settings: HepG2, Attagene cis-reporter transcription factor activity; actives raise or lower the signal
Outline: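 Read-out: fluorescent reporter mRNA fragments resolved by capillary electrophoresis after RT-PCR. Human HepG2 liver cells carried transfected cis-element reporter units and were dosed for 24 h. Gain or loss of signal fitted relative to DMSO baseline.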

[15] = ATG_NRF2_ARE_CIS: Attagene CIS-FACTORIAL HepG2 Assay for human Nuclear Factor Erythroid 2 Related Factor 2 (NFR2) response to Antioxidant Response Elements (ARE) (AID 2282992); settings: HepG2 Attagene ARE/NRF2 reporter, transcription factor activity; actives raise or lower the signal;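 for AC50: reporter mRNA level measured by RT-PCR and capillary electrophoresis fluorescence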
Outline: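 Readout: reporter mRNA quantified by RT-PCR plus FAM-labelled primer extension, HpaI digestion and capillary electrophoresis, 24 h after dosing transfected HepG2 cells. Gain or loss of signal is fitted bidirectionally against DMSO baseline.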

[16] = biological target: Cellular tumor antigen p53 (Homo sapiens) (UniProt P04637); assay: ATG_p53_CIS: Attagene CIS-FACTORIAL HepG2 Assay for human p53 Transcription Factor (AID 2282994); settings: HepG2 p53 cis-element reporter, Attagene mRNA; actives raise or lower the signal
Outline: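 Read-out: reporter mRNA by RT-PCR plus capillary electrophoresis with fluorescence detection. Human HepG2 liver cells carried transfected multi-reporter cis-element constructs, dosed 24 h. Gain or loss of signal fitted bidirectionally against DMSO control.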

[17] = ATG_PXRE_CIS: Attagene CIS-FACTORIAL HepG2 Assay for human Pregnane X Receptor Element (PXRE) (AID 2282957); settings: HepG2 Attagene CIS-FACTORIAL PXRE reporter, mRNA; actives raise or lower the signal
Outline: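 Bidirectional activity, baselined to DMSO, derived from reporter mRNA fluorescence (RT-PCR plus capillary electrophoresis) in HepG2 cells bearing cis-promoter reporter units, 24 h exposure.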

[18] = biological target: X-box-binding protein 1 (Homo sapiens) (UniProt P17861); assay: ATG_Xbp1_CIS: Attagene CIS-FACTORIAL HepG2 Assay for human X-box Binding Protein 1 (XBP1) (AID 2282972); settings: HepG2 XBP1 cis-element reporter, Attagene multiplex; actives raise or lower the signal
Outline: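 Read-out: fluorescent reporter mRNA fragments resolved by capillary electrophoresis after RT-PCR. Human HepG2 liver cells carried transfected cis-promoter reporter units and were exposed to chemicals for 24 hours. Gain or loss of signal fitted relative to DMSO baseline.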

[19] = biological target: Cellular tumor antigen p53 (Homo sapiens) (UniProt P04637); assay: TOX21_p53_BLA_p2_ratio: Tox21 HCT-116 p53 Agonism Beta-lactamase Assay, Ratio, Phase 2 (AID 2283592; active = hit-call score of the fitted dose curve at least 0.9, where 1 is the maximum)
Outline: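 DMSO-normalized, positive-direction endpoint derived from the 460 nm/530 nm FRET ratio in HCT116 p53 beta-lactamase reporter cells exposed 16 h at 37C and loaded with CCF4-AM for 2 h.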

[20] = ATG_TAL_CIS: Attagene CIS-FACTORIAL HepG2 Assay for human TAL Basal Promoter (AID 2282966); settings: HepG2 Attagene cis-factorial TAL promoter reporter; actives raise or lower the signal;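 note: background control endpoint measuring basal TAL promoter reporter mRNA not a specific factor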
Outline: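 Human hepatoma HepG2 cells, transfected with promoter-regulated reporter units, were treated 24 h. Reporter transcript levels, measured through RT-PCR and capillary electrophoresis, were fitted for gain or loss relative to DMSO.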

Sequence of Cellular tumor antigen p53 (Homo sapiens) (P04637 whole entry, looked up): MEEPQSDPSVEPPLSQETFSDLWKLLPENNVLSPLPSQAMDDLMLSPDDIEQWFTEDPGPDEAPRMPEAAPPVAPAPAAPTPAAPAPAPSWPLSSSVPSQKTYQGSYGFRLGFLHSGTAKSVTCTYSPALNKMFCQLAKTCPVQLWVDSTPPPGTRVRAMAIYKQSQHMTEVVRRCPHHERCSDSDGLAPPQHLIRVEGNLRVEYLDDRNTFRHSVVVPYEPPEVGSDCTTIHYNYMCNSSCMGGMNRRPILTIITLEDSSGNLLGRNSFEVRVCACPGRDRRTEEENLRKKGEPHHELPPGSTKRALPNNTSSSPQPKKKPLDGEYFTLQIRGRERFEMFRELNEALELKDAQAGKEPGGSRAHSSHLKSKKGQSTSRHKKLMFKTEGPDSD
Sequence of CCAAT/enhancer-binding protein beta (Homo sapiens) (P17676 whole entry, looked up): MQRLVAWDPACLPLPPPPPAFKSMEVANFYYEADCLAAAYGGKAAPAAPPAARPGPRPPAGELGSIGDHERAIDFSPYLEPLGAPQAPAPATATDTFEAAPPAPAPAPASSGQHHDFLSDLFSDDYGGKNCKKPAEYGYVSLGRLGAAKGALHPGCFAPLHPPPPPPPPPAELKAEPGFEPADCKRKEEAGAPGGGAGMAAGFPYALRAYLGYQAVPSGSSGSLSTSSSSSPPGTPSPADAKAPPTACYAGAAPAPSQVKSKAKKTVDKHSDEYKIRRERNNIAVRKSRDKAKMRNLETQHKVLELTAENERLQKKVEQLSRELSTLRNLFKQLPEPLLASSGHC
Sequence of Transcription factor E2F1 (Homo sapiens) (Q01094 whole entry, looked up): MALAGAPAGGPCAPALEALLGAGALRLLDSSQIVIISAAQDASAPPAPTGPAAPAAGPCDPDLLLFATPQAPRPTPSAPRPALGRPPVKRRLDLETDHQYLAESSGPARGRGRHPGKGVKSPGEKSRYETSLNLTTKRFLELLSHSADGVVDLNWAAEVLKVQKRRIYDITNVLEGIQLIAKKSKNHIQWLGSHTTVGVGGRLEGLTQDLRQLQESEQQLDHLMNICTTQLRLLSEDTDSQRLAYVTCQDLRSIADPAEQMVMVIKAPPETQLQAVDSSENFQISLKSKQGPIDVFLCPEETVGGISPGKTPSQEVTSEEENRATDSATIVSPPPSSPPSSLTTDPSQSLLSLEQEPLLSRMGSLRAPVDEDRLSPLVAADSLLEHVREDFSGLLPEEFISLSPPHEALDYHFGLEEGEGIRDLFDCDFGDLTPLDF
Sequence of Hepatocyte nuclear factor 6 (Homo sapiens) (Q9UBC0 whole entry, looked up, the tested form may be a part): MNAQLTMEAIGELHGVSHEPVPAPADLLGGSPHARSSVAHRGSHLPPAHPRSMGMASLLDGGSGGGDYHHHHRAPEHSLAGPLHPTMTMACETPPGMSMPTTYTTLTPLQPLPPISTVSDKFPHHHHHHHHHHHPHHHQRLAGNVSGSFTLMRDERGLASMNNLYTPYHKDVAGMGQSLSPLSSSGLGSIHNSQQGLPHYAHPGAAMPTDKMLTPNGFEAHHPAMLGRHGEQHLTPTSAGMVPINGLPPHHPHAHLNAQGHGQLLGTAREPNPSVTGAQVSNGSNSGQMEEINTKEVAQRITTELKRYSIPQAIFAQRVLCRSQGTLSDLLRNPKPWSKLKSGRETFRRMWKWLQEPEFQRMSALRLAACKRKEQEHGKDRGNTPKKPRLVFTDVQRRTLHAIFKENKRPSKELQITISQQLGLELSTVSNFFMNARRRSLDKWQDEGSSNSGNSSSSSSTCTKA
Sequence of Hypoxia-inducible factor 1-alpha (Homo sapiens) (Q16665 whole entry, looked up): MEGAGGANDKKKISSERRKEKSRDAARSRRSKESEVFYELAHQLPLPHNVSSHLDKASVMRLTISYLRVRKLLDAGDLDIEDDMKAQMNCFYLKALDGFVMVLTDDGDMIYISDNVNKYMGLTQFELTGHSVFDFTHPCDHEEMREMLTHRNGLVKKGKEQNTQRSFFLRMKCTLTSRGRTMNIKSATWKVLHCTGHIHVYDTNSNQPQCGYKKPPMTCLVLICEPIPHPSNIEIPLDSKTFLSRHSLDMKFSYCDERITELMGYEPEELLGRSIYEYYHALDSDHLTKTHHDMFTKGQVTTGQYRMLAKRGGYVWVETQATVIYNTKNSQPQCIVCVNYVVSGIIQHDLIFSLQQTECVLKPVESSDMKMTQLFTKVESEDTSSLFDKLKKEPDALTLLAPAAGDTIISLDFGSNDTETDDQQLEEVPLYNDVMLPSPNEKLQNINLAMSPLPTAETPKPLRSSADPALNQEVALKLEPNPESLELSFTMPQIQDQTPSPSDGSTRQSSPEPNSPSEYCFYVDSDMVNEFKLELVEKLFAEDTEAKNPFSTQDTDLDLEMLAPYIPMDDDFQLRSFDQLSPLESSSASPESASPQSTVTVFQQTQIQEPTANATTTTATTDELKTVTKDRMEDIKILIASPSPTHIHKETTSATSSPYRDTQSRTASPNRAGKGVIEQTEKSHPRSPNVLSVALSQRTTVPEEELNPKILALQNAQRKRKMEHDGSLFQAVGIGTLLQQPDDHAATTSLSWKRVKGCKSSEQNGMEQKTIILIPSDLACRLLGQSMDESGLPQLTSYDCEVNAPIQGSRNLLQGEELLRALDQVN
Sequence of Myc proto-oncogene protein (Homo sapiens) (P01106 whole entry, looked up, the tested form may be a part): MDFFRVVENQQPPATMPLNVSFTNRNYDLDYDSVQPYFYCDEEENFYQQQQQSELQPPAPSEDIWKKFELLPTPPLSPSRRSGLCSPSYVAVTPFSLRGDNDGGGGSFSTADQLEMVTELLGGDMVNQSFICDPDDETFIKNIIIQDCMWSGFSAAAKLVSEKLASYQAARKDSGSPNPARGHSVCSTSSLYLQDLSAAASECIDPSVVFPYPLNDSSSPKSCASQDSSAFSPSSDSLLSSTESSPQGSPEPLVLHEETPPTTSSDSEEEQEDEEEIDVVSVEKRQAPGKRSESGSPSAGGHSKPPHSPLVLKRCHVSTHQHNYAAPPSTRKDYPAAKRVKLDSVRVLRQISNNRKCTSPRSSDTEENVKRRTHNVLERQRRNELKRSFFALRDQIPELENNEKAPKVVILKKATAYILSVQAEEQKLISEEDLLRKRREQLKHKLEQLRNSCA
Sequence of Transcription factor Sp1 (Homo sapiens) (P08047 whole entry, looked up): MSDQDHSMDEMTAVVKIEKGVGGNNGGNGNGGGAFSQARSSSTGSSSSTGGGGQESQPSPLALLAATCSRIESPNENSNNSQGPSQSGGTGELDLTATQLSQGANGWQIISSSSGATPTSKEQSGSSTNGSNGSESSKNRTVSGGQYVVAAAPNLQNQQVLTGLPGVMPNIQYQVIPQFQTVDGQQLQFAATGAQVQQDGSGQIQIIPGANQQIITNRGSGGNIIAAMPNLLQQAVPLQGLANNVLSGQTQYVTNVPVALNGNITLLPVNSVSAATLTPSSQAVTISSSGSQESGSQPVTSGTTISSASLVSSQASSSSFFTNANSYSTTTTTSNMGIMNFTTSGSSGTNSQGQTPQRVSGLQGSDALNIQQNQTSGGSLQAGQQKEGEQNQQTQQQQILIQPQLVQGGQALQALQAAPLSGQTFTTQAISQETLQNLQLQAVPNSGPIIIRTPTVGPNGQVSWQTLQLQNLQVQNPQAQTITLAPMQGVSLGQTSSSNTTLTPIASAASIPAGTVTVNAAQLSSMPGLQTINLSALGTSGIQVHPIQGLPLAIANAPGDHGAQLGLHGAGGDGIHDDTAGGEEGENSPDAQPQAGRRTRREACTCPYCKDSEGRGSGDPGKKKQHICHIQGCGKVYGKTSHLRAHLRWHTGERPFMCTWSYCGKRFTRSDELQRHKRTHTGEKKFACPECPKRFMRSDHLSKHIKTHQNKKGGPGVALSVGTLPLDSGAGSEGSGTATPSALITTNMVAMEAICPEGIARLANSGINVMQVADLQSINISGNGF
Sequence of Signal transducer and activator of transcription 3 (Homo sapiens) (P40763 whole entry, looked up, the tested form may be a part): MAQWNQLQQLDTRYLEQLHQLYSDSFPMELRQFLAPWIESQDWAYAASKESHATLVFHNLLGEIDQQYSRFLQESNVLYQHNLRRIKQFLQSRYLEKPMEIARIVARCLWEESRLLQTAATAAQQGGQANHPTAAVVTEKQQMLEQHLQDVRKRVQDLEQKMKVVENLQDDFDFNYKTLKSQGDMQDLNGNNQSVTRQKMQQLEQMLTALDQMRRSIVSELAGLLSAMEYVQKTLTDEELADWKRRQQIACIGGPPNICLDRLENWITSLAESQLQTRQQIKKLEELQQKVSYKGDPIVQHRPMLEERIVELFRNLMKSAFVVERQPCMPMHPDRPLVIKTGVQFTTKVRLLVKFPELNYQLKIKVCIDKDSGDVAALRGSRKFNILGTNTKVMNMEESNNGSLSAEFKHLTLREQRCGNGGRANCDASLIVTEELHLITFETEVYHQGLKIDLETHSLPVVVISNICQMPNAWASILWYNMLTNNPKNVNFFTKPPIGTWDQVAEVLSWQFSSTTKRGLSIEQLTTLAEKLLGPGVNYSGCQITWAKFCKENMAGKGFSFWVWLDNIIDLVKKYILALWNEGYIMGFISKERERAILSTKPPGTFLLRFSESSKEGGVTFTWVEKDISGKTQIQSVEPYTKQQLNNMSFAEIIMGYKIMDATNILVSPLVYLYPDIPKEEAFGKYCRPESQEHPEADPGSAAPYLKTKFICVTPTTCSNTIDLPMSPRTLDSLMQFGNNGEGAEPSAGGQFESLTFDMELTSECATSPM
Sequence of X-box-binding protein 1 (Homo sapiens) (P17861 whole entry, looked up, the tested form may be a part): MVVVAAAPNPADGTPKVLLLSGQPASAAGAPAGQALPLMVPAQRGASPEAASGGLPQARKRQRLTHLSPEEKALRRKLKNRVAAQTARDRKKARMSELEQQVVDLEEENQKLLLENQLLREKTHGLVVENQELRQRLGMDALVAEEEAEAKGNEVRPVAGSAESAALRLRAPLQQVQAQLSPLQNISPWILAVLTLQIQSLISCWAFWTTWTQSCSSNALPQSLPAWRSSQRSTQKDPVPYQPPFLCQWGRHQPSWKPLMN

CCCCCCCCCCCCCC
outcome [1]: inactive | outcome [2]: inactive | outcome [3]: inactive | outcome [4]: inactive | outcome [5]: inactive | outcome [6]: inactive | outcome [7]: inactive | outcome [8]: inactive | outcome [9]: inactive | outcome [10]: inactive | outcome [11]: inactive | outcome [12]: inactive | outcome [13]: inactive | outcome [14]: inactive | outcome [15]: inactive | outcome [16]: inactive

OCCN(CCO)c1cccc(Cl)c1
outcome [1]: inactive | outcome [2]: inactive | outcome [3]: inactive | outcome [4]: inactive | outcome [5]: inactive | outcome [6]: inactive | AC50 [17]: 52.4 µM (active) | outcome [7]: inactive | outcome [8]: inactive | outcome [9]: inactive | outcome [10]: inactive | outcome [18]: inactive | outcome [11]: inactive | outcome [12]: inactive | outcome [13]: inactive | AC50 [15]: 175 µM (active) | outcome [16]: inactive | outcome [19]: inactive

OCCc1ccccn1
outcome [1]: inactive | outcome [2]: inactive | outcome [3]: inactive | outcome [4]: inactive | outcome [5]: inactive | outcome [6]: inactive | outcome [17]: inactive | outcome [8]: inactive | outcome [9]: inactive | outcome [20]: inactive | outcome [10]: inactive | outcome [18]: inactive | outcome [12]: inactive | outcome [13]: inactive | outcome [15]: inactive | outcome [16]: inactive | outcome [19]: inactive

CCC(C)C1N=C(C)C(C)S1 (stereo not given)
outcome [1]: inactive | outcome [3]: inactive | outcome [4]: inactive | outcome [5]: inactive | outcome [6]: inactive | AC50 [17]: 3.25 µM (active) | outcome [20]: inactive | outcome [18]: inactive | outcome [11]: inactive | outcome [12]: inactive | outcome [13]: inactive | outcome [14]: inactive | outcome [15]: inactive | outcome [16]: inactive

CCO[Si](CCCN)(OCC)OCC
outcome [1]: inactive | outcome [2]: inactive | outcome [3]: inactive | outcome [4]: inactive | outcome [5]: inactive | outcome [6]: inactive | outcome [7]: inactive | outcome [8]: inactive | outcome [20]: inactive | outcome [10]: inactive | outcome [18]: inactive | outcome [11]: inactive | outcome [12]: inactive | outcome [13]: inactive | outcome [14]: inactive | outcome [15]: inactive | outcome [16]: inactive | outcome [19]: inactive

CCC(C)(CCC(C)C)C(=O)O (stereo not given)
outcome [1]: inactive | outcome [4]: inactive | outcome [5]: inactive | outcome [17]: inactive | outcome [7]: inactive | outcome [20]: inactive | outcome [10]: inactive | outcome [18]: inactive | outcome [11]: inactive | outcome [13]: inactive | outcome [14]: inactive | outcome [15]: inactive
